Data: PubChem BioAssay
Active and inactive are the calls of the source.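 The calls were made as follows, unless noted: active = fluorescence slope higher than the sample average by over 3 SD (cut at about -0.22 in these data, passing the limit was not always enough); inactive = the rest.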

Tests used:
[1] = inhibitors of TNFa-induced NFkB p65 translocation, primary screen, imaging, HUVEC, MLSMR starter and 10KST1 sets (AID 438;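 active = inhibition above 20% together with a positive visual image hit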;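 also: compound added about 3h40 before a 20 min TNFalpha stimulation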;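 as to inhibition: signal is the nuclear over cytoplasmic p65 intensity ratio per well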); details: HUVEC TNFa-induced p65 nuclear translocation; cell count: measured here: nuclei count (cytotoxicity indicator), at 2.08 µM; inhibition: at 2 µM, stronger effect = higher value, 0% TNFa-plus-vehicle, 100% no-TNFa wells
[2] = reduction of polyQ htt aggregates in cells – imaging, exon1htt(103Q)mCFP cells, high-content imaging, primary screen (AID 483;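 active = visual image review flags a hit and inhibition of aggregation exceeds 20%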;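 also: compound exposure lasted 3 days before fixation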;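 as to nuclei count: percent of the per-plate median nuclei count of sample wells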); details: exon1htt(103Q)mCFP cell line, aggregate imaging, at 2 µM; inhibition of aggregation: stronger effect = higher value; nuclei count: measured here: cell count, toxicity
[3] = endothelial E-selectin expression blockers – imaging, HUVEC, immunofluorescence, MLSMR starter and 10KST1 sets, primary screen (AID 487;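 active = visually confirmed hit in the image check and inhibition above 20%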;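 as to inhibition: signal is fraction of cell area covered by stained E-selectin grains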;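 as to nuclei count: 100% = median nuclei count of all wells on the same plate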); details: HUVEC TNFalpha-induced E-selectin immunofluorescence imaging, at 2 µM; inhibition: stronger effect = higher value; nuclei count: measured here: cell number, toxicity
[4] = target: Voltage-gated potassium channel subunit beta-2 (Rattus norvegicus) (UniProt P62483); experiment: inhibitors of rat Kvbeta2 reductase activity – biochemical, NADPH fluorescence, primary screen (AID 622); details: recombinant KvBeta, 4-cyanobenzaldehyde reduction, at 10 µM, stronger effect = higher value;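 also: slope of raw intensity against log time taken from 70 to 1610 s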
Chain of Voltage-gated potassium channel subunit beta-2 (Rattus norvegicus) (P62483 whole entry, looked up): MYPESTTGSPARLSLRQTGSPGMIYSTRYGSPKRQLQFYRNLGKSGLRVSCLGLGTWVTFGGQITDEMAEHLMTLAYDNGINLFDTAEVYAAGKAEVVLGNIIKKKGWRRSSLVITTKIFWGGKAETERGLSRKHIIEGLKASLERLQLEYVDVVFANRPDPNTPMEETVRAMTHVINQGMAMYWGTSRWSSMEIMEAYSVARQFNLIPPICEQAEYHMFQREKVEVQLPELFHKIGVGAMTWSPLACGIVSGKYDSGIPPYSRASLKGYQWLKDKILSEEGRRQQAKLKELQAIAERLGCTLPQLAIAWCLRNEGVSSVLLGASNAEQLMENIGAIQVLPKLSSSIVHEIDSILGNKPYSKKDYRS

[5] = target: Voltage-gated potassium channel subunit beta-2 (Rattus norvegicus) (UniProt P62483); experiment: enhancers of rat Kvbeta2 NADPH turnover – biochemical, NADPH fluorescence, primary screen (AID 623;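 active = NADPH fluorescence slope more negative than the mean of all samples by about 3 SD, 99.7% confidence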;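 also: fluorescence intensity change per second fitted from 20 to 320 s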); details: Recombinant KvBeta, NADPH fluorescence decrease slope, 10 min; at 10 µM; stronger effect = lower value
[6] = target: Alpha-2C adrenergic receptor (Homo sapiens) (UniProt P18825); experiment: compounds altering alpha2C-coupled GIRK flux – cell-based, HEK293 alpha2C/GIRK1/2, thallium flux, primary screen (AID 624;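 active = fluorescence slope after compound addition differing from the mean of all screened samples at 99.7% confidence, in either direction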;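 also: slope of fluorescence ratio to pre-addition baseline per second over 15 to 24 s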); details: thallium flux BTC fluorescence, at 10 µM, actives lie on both sides
Chain of Alpha-2C adrenergic receptor (Homo sapiens) (P18825 whole entry, looked up): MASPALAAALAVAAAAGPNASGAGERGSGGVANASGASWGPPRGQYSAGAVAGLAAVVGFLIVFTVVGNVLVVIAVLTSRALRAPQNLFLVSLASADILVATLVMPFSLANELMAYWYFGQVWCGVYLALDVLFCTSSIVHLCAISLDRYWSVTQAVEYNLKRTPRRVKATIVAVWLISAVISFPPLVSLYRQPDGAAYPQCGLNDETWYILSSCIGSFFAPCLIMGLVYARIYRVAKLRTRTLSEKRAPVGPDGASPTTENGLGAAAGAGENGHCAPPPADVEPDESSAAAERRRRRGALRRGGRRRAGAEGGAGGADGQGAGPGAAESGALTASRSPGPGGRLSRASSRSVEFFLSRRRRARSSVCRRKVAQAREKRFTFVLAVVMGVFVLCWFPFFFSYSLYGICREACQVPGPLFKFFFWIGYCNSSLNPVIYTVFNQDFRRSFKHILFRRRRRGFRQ

[7] = blockers of RIG-like receptor reporter activation – cell-based, Sendai virus stimulus, luciferase, 10K MLSCN set, TLR/RLR signaling modifier project, primary screen (AID 602276;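 active = inhibition at or above 50% at 10 µM; inactive = inhibition below 50%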;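 also: firefly luciferase from ISG56 promoter only with Renilla not read in this screen; 0% = Sendai virus plus DMSO and 100% = medium plus DMSO without virus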); details: HEK293 RL24 IRF3 luciferase reporter, at 10 µM, stronger effect = higher value
[8] = TLR3 IRF3 reporter activation blockers – cell-based, poly I:C stimulus, luciferase, 10K MLSCN set, primary screen (AID 602277;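 active = inhibition of the reporter signal at or above 50%; inactive = inhibition below 50%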); details: HEK293-TLR3 RL24 IRF3 luciferase reporter, at 10 µM, stronger effect = higher value

| SMILES | cell count [1] | inhibition [1] | inhibition of aggregation [2] | nuclei count [2] [%] | inhibition [3] | nuclei count [3] [%] | fluorescence slope [4] | NADPH fluorescence slope [5] | slope [6] | inhibition [7] | inhibition [8] |
| --- | --- | --- | --- | --- | --- | --- | --- | --- | --- | --- | --- |
| CC(C)Cn1c(N)c(C(=O)COC(=O)c2cc(-c3ccco3)nc3ccccc23)c(=O)n(C)c1=O | 381 | -2.2% (inactive) | -4.3% (inactive) | 100 | -133% (inactive) | 110 | -0.482 (inactive) | -1.1e-05 (inactive) | 0.00566 (inactive) | 15.4% (inactive) | -3.29% (inactive) |
| COCCNS(=O)(=O)c1cc(F)ccc1OC | 782 | -6.6% (inactive) | -2.8% (inactive) | 113 | -62.4% (inactive) | 111 | -0.481 (inactive) | -3.4e-05 (inactive) | 0.00632 (inactive) | -4.54% (inactive) | 25.9% (inactive) |
| O=C1CCCCCN1CSc1nc2ccccc2s1 | 686 | -17.2% (inactive) | -3.1% (inactive) | 106 | 7.2% (inactive) | 97.6 | -0.433 (inactive) | -0.000138 (inactive) | 0.00664 (inactive) | 18.8% (inactive) | 27.7% (inactive) |
| Nc1nc2n(n1)C(c1c(F)cccc1Cl)CC(c1ccc(F)cc1)N2 (stereo not drawn) | 868 | 3.5% (inactive) | -46.8% (inactive) | 117 | -37% (inactive) | 110 | -0.455 (inactive) | -1.9e-05 (inactive) | 0.0048 (inactive) | -2.35% (inactive) | 25.6% (inactive) |
| COC(=O)Nc1nc2c(C)cccc2s1 | 299 | 0.7% (inactive) | -2.9% (inactive) | 95.7 | -33.7% (inactive) | 101 | -0.469 (inactive) | 9.8e-07 (inactive) | 0.0031 (inactive) | -14.5% (inactive) | -45% (inactive) |
| COc1ccccc1Cn1c(-c2ccco2)nc2nc3ccccc3nc21 | 612 | -10.5% (inactive) | -8.4% (inactive) | 109 | -13.1% (inactive) | 117 | -0.366 (inactive) | -7.7e-06 (inactive) | 0.00597 (inactive) | 1.34% (inactive) | -13.9% (inactive) |
| CCC1(c2ccc(F)cc2)NC(=O)N(CC(=O)c2ccc[nH]2)C1=O (stereo not drawn) | 556 | -20.6% (inactive) | 6.8% (inactive) | 99.9 | -36.7% (inactive) | 114 | -0.419 (inactive) | -4.1e-05 (inactive) | 0.00348 (inactive) | 4.26% (inactive) | 27% (inactive) |
| Cc1c(NC(=O)Cn2nc(C(=O)O)c3ccccc3c2=O)c(=O)n(-c2ccccc2)n1C | 521 | -10.8% (inactive) | -2.1% (inactive) | 93.8 | -148% (inactive) | 111 | -0.541 (inactive) | 3.3e-05 (inactive) | 0.00605 (inactive) | -13.8% (inactive) | -13.3% (inactive) |
| O=C(c1ccc(Cl)s1)N1CCN(c2nc3ccccc3s2)CC1 | 721 | -17.3% (inactive) | -16.4% (inactive) | 104 | -31.6% (inactive) | 107 | -0.392 (inactive) | 2e-05 (inactive) | 0.00557 (inactive) | 8.1% (inactive) | 6.32% (inactive) |
| CC(=O)c1ccccc1OCCn1nnc(-c2ccc(C)cc2)n1 | 556 | -13.7% (inactive) | -20.1% (inactive) | 106 | -24.2% (inactive) | 109 | -0.487 (inactive) | -5.6e-05 (inactive) | 0.0055 (inactive) | 12.9% (inactive) | 14% (inactive) |
| Cc1[nH]nc2c1C(=O)CCC2 | 639 | 10.7% (inactive) | 27.4% (inactive) | 96.1 | 14.9% (inactive) | 95.1 | -0.366 (inactive) | -3.1e-05 (inactive) | 0.00524 (inactive) | -1.33% (inactive) | 0.12% (inactive) |
| CCOC(=O)c1sc(N)c(C(=O)OCC)c1COC(=O)C1CC(=O)N(Cc2ccco2)C1 (stereo not drawn) | 780 | 2.9% (inactive) | -82.9% (inactive) | 104 | -33.4% (inactive) | 116 | -0.526 (inactive) | -4.5e-05 (inactive) | 0.00648 (inactive) | -20.6% (inactive) | -13.3% (inactive) |
| COc1ccccc1CNC(=O)C1CCC(CNc2c(N3CCOCC3)c(=O)c2=O)CC1 (stereo not drawn) | 739 | -14.6% (inactive) | 22.5% (inactive) | 105 | -1.3% (inactive) | 122 | -0.592 (inactive) | -3e-05 (inactive) | 0.00599 (inactive) | 1.39% (inactive) | 17.5% (inactive) |
| CC(C)c1nccn1S(=O)(=O)c1cc(Cl)ccc1Cl | 582 | -11.9% (inactive) | 6.2% (inactive) | 110 | 20.8% (inactive) | 122 | -0.422 (inactive) | -4.2e-05 (inactive) | 0.0045 (inactive) | 8.92% (inactive) | 31% (inactive) |
| COc1ccc2nc(SCC(=O)NC(C)C)[nH]c2c1 | 626 | 1.4% (inactive) | -0.8% (inactive) | 104 | -35.2% (inactive) | 107 | -0.478 (inactive) | 5.9e-05 (inactive) | 0.0062 (inactive) | -7.68% (inactive) | -5% (inactive) |
| CCOc1ccccc1C1NC(=O)NC(C)=C1C(=O)OC1CCCC1C (stereo not drawn) | 686 | 2.9% (inactive) | -3.3% (inactive) | 103 | 13.9% (inactive) | 99.1 | -0.488 (inactive) | -5e-05 (inactive) | 0.00539 (inactive) | 16.6% (inactive) | 22.2% (inactive) |
| CCOC(=O)Cn1c(=N)n(CCOc2cccc(C)c2)c2ccccc21 | 426 | -18.5% (inactive) | 19.9% (inactive) | 108 | -112% (inactive) | 224 | -0.322 (inactive) | 2e-05 (inactive) | 0.00636 (inactive) | 11.4% (inactive) | 19.4% (inactive) |
| Cc1ccc(O)c(-c2cc3ccccc3[nH]2)c1 | 616 | -4.8% (inactive) | 20% (inactive) | 98.8 | -37.9% (inactive) | 109 | -0.46 (inactive) | -3.3e-05 (inactive) | 0.00556 (inactive) | -4.2% (inactive) | -87.3% (inactive) |
| Cc1ccc(N2CCN(C(=O)c3ccccc3)CC2)c(C)c1 | 484 | -0.5% (inactive) | 1.9% (inactive) | 100 | -70.1% (inactive) | 106 | -0.413 (inactive) | -6.4e-05 (inactive) | 0.00418 (inactive) | 12% (inactive) | 0.924% (inactive) |
| S=c1[nH]nc(-c2ccccc2)n1C1C=CCCC1 (stereo not drawn) | 240 | 0.4% (inactive) | 14.7% (inactive) | 94 | -329% (inactive) | 146 | -0.465 (inactive) | -1.5e-05 (inactive) | 0.00318 (inactive) | 4.48% (inactive) | 35.6% (inactive) |
| c1ccc2c(c1)nc(NCCN1CCOCC1)c1nncn12 | 508 | 3.2% (inactive) | 25.2% (inactive) | 85.4 | -51.1% (inactive) | 99.2 | -0.587 (inactive) | -4e-05 (inactive) | 0.00643 (inactive) | 12.4% (inactive) | 37.9% (inactive) |
| Cc1ccc2nc(NCCCN3CCOCC3)c(C=NCCCN3CCOCC3)c(=O)n2c1 | 619 | -9.6% (inactive) | -38.5% (inactive) | 10.5 | -49.1% (inactive) | 141 | -0.435 (inactive) | -5.9e-05 (inactive) | 0.00509 (inactive) | 14.7% (inactive) | 33.3% (inactive) |
| CCN(CC)S(=O)(=O)c1ccc2oc(SCc3ccc(F)cc3)nc2c1 | 707 | -9.4% (inactive) | 6.8% (inactive) | 104 | -6.6% (inactive) | 110 | -0.604 (inactive) | -6.8e-05 (inactive) | 0.00777 (inactive) | 1.12% (inactive) | -39.5% (inactive) |
| O=C1C2ON(c3ccc(Cl)cc3)C(c3ccco3)C2C(=O)N1c1ccccc1 (stereo not drawn) | 510 | -2% (inactive) | 15.7% (inactive) | 97 | -106% (inactive) | 107 | -0.511 (inactive) | -2.4e-05 (inactive) | 0.00581 (inactive) | -6.65% (inactive) | -3.63% (inactive) |
| O=C(NC1CCCC1)C(c1cccs1)N(C(=O)c1ccno1)c1ccccc1 (stereo not drawn) | 648 | -3.2% (inactive) | -3.9% (inactive) | 101 | 38.6% (inactive) | 94.7 | -0.607 (inactive) | -4.3e-05 (inactive) | 0.00635 (inactive) | 3.89% (inactive) | 21.8% (inactive) |
| O=C(O)c1ccc2c(c1)C(=O)N(c1ccc(Cl)cn1)C2=O | 675 | -4.5% (inactive) | 14.8% (inactive) | 84.8 | -72% (inactive) | 131 | -0.55 (inactive) | -2.8e-05 (inactive) | 0.00724 (inactive) | 10.9% (inactive) | 29.8% (inactive) |
| O=C(O)C1CC=CCC1C(=O)Nc1cccc(C(=O)N2CCCCC2)c1 (stereo not drawn) | 419 | 6.1% (inactive) | -11.9% (inactive) | 109 | -158% (inactive) | 115 | -0.427 (inactive) | -4.3e-05 (inactive) | 0.00595 (inactive) | 0.562% (inactive) | -0.512% (inactive) |
| CN1CCN(C(c2cccc(C(F)(F)F)c2)c2nnnn2C(C)(C)C)CC1 (stereo not drawn) | 337 | -6% (inactive) | 32.7% (inactive) | 73.7 | -68.4% (inactive) | 94.8 | -0.591 (inactive) | -2.7e-05 (inactive) | 0.00442 (inactive) | 19.1% (inactive) | 22.7% (inactive) |
